Results published in PubChem BioAssay AID493076 (National Center for Advancing Translational Sciences (NCATS), 2011).
This is one part of the list. Records with an inconclusive call do not appear. Active and inactive are the calls of the source. Calls follow the shape of the dose curve; as a rule, active = well fitted curve in the direction sought with a large enough effect; inconclusive = small, poorly fitted or top-dose-only effect, or effect the other way, or another doubt; inactive = no such curve, though single readings can be large or run the other way.

Molecular target: Thyrotropin-releasing hormone receptor (Homo sapiens) (UniProt P34981)
Sequence (P34981 whole entry, looked up): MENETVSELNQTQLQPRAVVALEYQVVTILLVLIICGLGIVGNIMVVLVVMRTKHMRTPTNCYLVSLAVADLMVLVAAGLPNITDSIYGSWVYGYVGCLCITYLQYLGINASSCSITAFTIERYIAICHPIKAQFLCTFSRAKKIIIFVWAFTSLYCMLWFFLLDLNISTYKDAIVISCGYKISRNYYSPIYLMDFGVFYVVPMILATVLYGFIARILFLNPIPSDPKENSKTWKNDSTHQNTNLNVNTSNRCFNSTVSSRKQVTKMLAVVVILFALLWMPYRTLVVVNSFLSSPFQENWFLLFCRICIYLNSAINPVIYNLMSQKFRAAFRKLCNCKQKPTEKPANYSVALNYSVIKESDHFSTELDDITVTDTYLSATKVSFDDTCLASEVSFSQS
Assay: qHTS for Small Molecule Agonists and Allosteric Enhancers of Human TRH Receptor: Confirmation Screen for Enhancers; also: 0% is about no effect
Settings: TRH receptor cell assay, enhancer confirmation qHTS; series mostly up to 46.1 µM; activity change, negative = inhibition: at the top concentration
Text: NIH Chemical Genomics Center [NCGC]
NIH Molecular Libraries Probe Centers Network [MLPCN]
Assay Submitter (PI): Marvin Gershengorn
This project aims to identify small drug-like molecules that activate (agonists) the thyrotropin releasing hormone (TRH) receptor (TRHR) or enhance its TRH-stimulated activity (allosteric enhancers). TRHR, a drug-accessible cell surface receptor expressed in specific brain regions, and its ligand TRH have been implicated in several central nervous system disorders, including depression and anxiety. Small molecule TRHR agonists or allosteric enhancers that are metabolically stable and able to cross the blood-brain barrier might serve as probes to elucidate the roles of brain TRH receptors in animal models, and might be valuable as lead compounds for the development of drugs to treat patients with central nervous system disorders.
Upon TRHR-Gq activation in TRHR cells, intracellular calcium is released from stores in the endoplasmic reticulum. […] This primary screen measures compound-induced enhancement of an EC20 stimulation of the receptor by its native ligand.
For the HTS assay freshly prepared cells are plated at a density of 2000/well in 3 ul of complete DMEM medium containing 10% serum in 1536-well plates and cultured over night at 37 C in a humidified incubator with 5% CO2. The next day, 2 ul of a no wash calcium dye (ABD Bioquest) was added to the cells and plates were incubated at room temperature for 1 hour. For the assay, assay plates were loaded into the FDSS kinetic plate reader. A 10 cycle (1 second/cycle) baseline measurement is taken and then the FDSS online 1536 pintool delivers 23 nl of compound library (as well as TRH controls) to the plate. The plate is measured for kinetically at 1 cycle/sec for 180 seconds and is considered to be the agonist portion of the assay (eg, compounds which activate a positive calcium response during this portion are flagged as potential agonists). Following the 180 second read, 1 ul of either an EC20 (positive modulation assay) is delivered by an onboard pipette head. Measurements are taken kinetically for an additional 180 seconds.
TRHR FDSS Screening Protocol
1. Reagent, 3 uL 2000 cells/well 1536 TC treated Black plate in media containing 10% FCS
2. Time, 18 hours, 33.5C 5% CO2 (cells grown at 37C)
3. Reagent, 2 uL ABD fluo-8 Ca dye
4. Time, 30 min-1.5hrs hours, Room temp (6 plates/batch)
5. Detector, EX 480/EM 530C, FDSS 10 cycles baseline (1sec/cycle)
6. Compound, 23 nL of stock solution from library
7. Detector, EX 480/EM 530C, FDSS 230 cycles (1sec/cycle) Agonist mode
8. Compound, 1 ul EC20 of TRH made up in HEPES HBSS, 10 nM final
9. Detector, EX 480/EM 530C, FDSS 100 cycles (1sec/cycle) Potentiator mode

| SMILES | activity change, negative = inhibition |
| --- | --- |
| O=c1o[nH]c(-c2ccccc2)c1N=Nc1c(F)cccc1Cl | -7.87% (inactive) |
| Cc1nn(Cc2ccccc2)c(C)c1C(=O)N1CCN(CC(=O)Nc2ccccc2Cl)CC1 | -4% (inactive) |
| CC(C)c1nnc(NC(=O)CCC(=O)N2CCN(c3cccc(Cl)c3)CC2)s1 | -8.62% (inactive) |
